NPC1 promoter act = activators of NPC1 promoter; Huh7 NPC1 promoter luciferase reporter, 24 h; Potency, µM (doses to about 9.22 µM), for inactives: at the highest dose activation, usual class: activators; 320,000 tested, 2.4% active; further: % of control where 0% means no effect; nearly all actives have a fitted effect of over 60% in size
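In 1536-well qHTS, Huh7 cells harboring an NPC1 promoter–luciferase construct received compound for 24 h; activation was quantified by luminescence following luciferase reagent addition.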
ELG1 genotoxic = induces genotoxicity in HEK293T cells with luciferase-tagged ELG1. HEK293T ELG1-luciferase reporter, luminescence, 16 h. Potency, µM (doses to about 46 µM), for inactives: at the top dose activity change, positive = activation, most hits filed as activators. 330,000 tested, 1.3% active. AID 504466; further: % of control where 0% means no effect; nearly all actives have a fitted effect of over 60% in size
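Genotoxicity was scored as increased ELG1-luciferase reporter signal, measured by ONE-Glo luminescence (30 min, room temperature). Compound or vehicle exposure of the HEK293T reporter cells lasted 16 hr at 37°C.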
SMN2 splice up = increases expression of the SMN2 splice variant; HEK293 SMN2-luciferase splicing reporter, luminescence, 30-36 h; Potency, µM (top dose mostly 46.1 µM), inactives show top-dose activity change, positive = activation, actives largely listed as activators; 210,000 tested, 2.8% active; further: % of control where 0% means no effect; nearly all actives have a fitted effect of over 55% in size
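HEK293 cells carry an SMN2 minigene-luciferase reporter in which exon 7 inclusion puts luciferase in frame. Cells were seeded at 2000 cells/well, attached for 10-12 hours, then exposed to compounds for 30-36 hours at 37C before ONE-Glo luminescence.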
FLuc counter = firefly luciferase modulation, counter-screen for miR-21 project; P08659; purified FLuc, Km substrates, luminescence inhibition; Potency, µM (highest dose often 57.5 µM), inactives show at the highest dose activity change, negative = inhibition, usual class: inhibitors; 360,000 tested, 6.9% active;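 further: plate controls were vehicle for no effect and reference inhibitor for full effect; nearly all actives have a fitted effect of over 55% in size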
Target sequence (P08659 whole entry, looked up): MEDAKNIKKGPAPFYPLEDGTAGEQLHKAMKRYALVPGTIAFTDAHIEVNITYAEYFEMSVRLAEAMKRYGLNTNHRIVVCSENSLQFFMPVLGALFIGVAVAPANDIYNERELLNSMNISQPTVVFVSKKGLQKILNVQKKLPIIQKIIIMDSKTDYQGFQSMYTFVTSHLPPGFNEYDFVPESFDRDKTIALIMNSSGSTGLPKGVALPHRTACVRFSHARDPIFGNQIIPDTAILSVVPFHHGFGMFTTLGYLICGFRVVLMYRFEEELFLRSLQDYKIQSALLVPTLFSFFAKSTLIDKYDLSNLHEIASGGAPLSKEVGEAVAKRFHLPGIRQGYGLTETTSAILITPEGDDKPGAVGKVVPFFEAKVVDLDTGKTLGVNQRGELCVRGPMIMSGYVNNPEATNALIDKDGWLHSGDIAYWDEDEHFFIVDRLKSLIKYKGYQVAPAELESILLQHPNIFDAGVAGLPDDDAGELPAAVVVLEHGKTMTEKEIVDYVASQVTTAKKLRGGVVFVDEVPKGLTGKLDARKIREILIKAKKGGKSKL
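Purified P. pyralis luciferase, 10 nM final, with Km-level 10 uM D-luciferin and 10 uM ATP in 50 mM Tris acetate pH 7.5, 10 mM Mg acetate, 0.01% Tween-20, 0.05% BSA; 6-point qHTS titration about 60 µM downward; luminescence read.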
Rab9 promoter act = activators of Rab9 promoter; Huh7 Rab9 promoter-luciferase reporter, luminescence, 24 h; 320,000 tested, 2.8% active; Potency, µM (doses to about 9.22 µM), without a hit: at the top dose activation, negative = inhibition, usual class: activators; further: % of control where 0% means no effect; nearly all actives have a fitted effect of over 60% in size
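Huh7 reporter line, Rab9 promoter upstream of luciferase. Compound exposure 24 h at 37 °C in reduced-serum medium with 10% FBS. Read-out: luminescence.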
Luc counter = Kinase-Glo luciferase inhibition (counter-screen); Kinase-Glo luciferase, ATP luminescence, 8 min; Potency, µM (titrated, usually from 38.3 µM), without a hit: at the highest dose activity change, negative = inhibition, actives largely listed as inhibitors; 200,000 tested, 0.28% active; AID 1379; further: on the % scale 0 is the no-effect control and ±100 the full control effect; nearly all actives have a fitted effect of over 60% in size
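Recombinant Kinase-Glo luciferase, 10 uM ATP (linear range), luciferin; imidazole pH 7.2 / KCl / MgCl2 / Tween / BSA buffer; 8 min RT; luminescence.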
* = called active by the depositor; ? = inconclusive; nt = not tested or not shown; [ ] = another dose, or the depositor's remark. Sampled rows, rich in hits. Any-hit rate of the full collection: about 7.5%. The call rests on the fitted dose curve; in most records, active means well fitted curve in the direction sought with a large enough effect; inconclusive means small, poorly fitted or top-dose-only effect, or another doubt; inactive means no such curve, though single readings can be large; an effect the other way counts as inactive or inconclusive. Potency means the concentration at half of the fitted maximal effect.

SMILES	NPC1 promoter act	ELG1 genotoxic	SMN2 splice up	FLuc counter	Rab9 promoter act	Luc counter
CCCOc1ccc(/C=N/O)cc1	10.7%	-1.5%	-2.0%	?	17.6%	4.0%
Cc1nc(NC(=O)c2ccccc2)sc1C	1.78µM*	?	nt	?	1.78µM*	nt
COCCN=C1NN=C(c2ccc(C)c([N+](=O)[O-])c2)CS1	2.82µM*	18.3µM*	11.2µM*	15.1µM*	4.47µM*	-1.1%
O=C1OC(Cc2ccccn2)C(O)=C1C1=NCCCCN1 (stereo unspecified)	2.24µM*	?	10µM*	?	2.24µM*	-1.6%
O=C(NCCCN1CCOCC1)c1cc(-c2cccs2)on1	28.4%	?	-10.9%	-9.3%	?	-1.2%
Cc1cccc(C)c1OCC(=O)Nc1cccc(-c2nnc(-c3ccccc3)o2)c1	2.6%	-7.1%	nt	?	6.1%	nt
Cc1ccc(-c2csc(N3C(=N)SCC3=O)n2)cc1	?	10.3µM*	nt	2.39µM*	2.82µM*	nt
O=C(c1cc(-c2ccc3c(c2)OCO3)on1)N1CCOCC1	0.398µM*	0.581µM*	0.501µM*	1.51µM*	0.631µM*	-24.5%
Cc1ccc(SCC(=O)NCC2CCCO2)cc1 (stereo unspecified)	3.9%	3.8%	nt	-5.9%	6.4%	1.6%
COc1ccc(/C=N/NC(=O)c2cc(C34CC5CC(CC(C5)C3)C4)[nH]n2)cc1OC	-5.0%	3.1%	5.3%	?	-3.2%	-1.4%
Cc1ccccc1OCC(=O)Nc1ccc(C(=O)OCc2cc(=O)n3c(C)csc3n2)cc1	nt	nt	nt	0.5%	nt	nt
O=C(O)CNC(=O)/C(=C\c1cccc([N+](=O)[O-])c1)NC(=O)c1ccco1	0.2%	4.7%	nt	-8.6%	-4.5%	nt
Cc1ccc(-n2nc3cc(C)c(NC(=S)NC(=O)/C=C/c4ccco4)cc3n2)cc1	-2.7%	8.2µM*	?	10.7µM*	-8.9%	-2.8%
C(=C/c1nccc2c1[nH]c1ccccc12)/c1ccc2c(c1)OCO2	?	?	11.4%	3.01µM*	26.9%	-14.2%
CCC(=O)N1CCN(c2nc(-c3ccc(Cl)cc3)cs2)CC1	1.6%	3.9%	-42.1%	26.9µM*	1.3%	1.7%
COc1cc(/C=N/Nc2ccc(Cl)nn2)cc(OC)c1O	0.1%	3.6%	nt	13.5µM*	7.4%	nt
CC(Oc1ccc(Cl)cc1Cl)c1nc(-c2ccc(NC(=O)c3ccccn3)cc2)no1 (stereo unspecified)	2.82µM*	?	?	9.53µM*	?	-10.7%
COC(=O)CCC(=O)c1oc2ccccc2c1N	-0.1%	?	-10.8%	21.3µM*	-6.0%	-6.6%
CC(C)=C(C#N)c1nc2ccccc2s1	-0.8%	0.0%	-3.8%	-13.9%	-9.1%	2.2%
COc1ccc2c(/C=N/Nc3ccc(C(=O)O)cc3)c[nH]c2c1	0.794µM*	?	nt	1.35µM*	1.41µM*	nt
CN1c2ccccc2C(=O)C(=C2SCCCS2)S1(=O)=O	0.7%	-1.3%	nt	19µM*	-3.3%	nt
COC(=O)c1ccc2c(c1)N(CC(=O)Nc1cccc(Cl)c1C)C(=O)c1ccccc1S2	nt	nt	nt	-1.8%	nt	nt
Cc1cccc(OCC(=O)Nc2cccc(-c3nnc(-c4ccccc4)o3)c2)c1C	?	4.5%	10µM*	1.7%	20.1%	-3.1%
COc1ccc(-c2cn3c(C)c(C(=O)Nc4cccc(NC(C)=O)c4)sc3n2)cc1	9.2%	2.2%	-17.7%	9.53µM*	-3.2%	-1.0%
CCN1c2cc(C)ccc2-n2cccc2C12CCN(C(=O)Nc1cc(OC)c(OC)c(OC)c1)CC2	nt	nt	nt	-5.6%	nt	nt
SMILES	NPC1 promoter act	ELG1 genotoxic	SMN2 splice up	FLuc counter	Rab9 promoter act	Luc counter
CCCN1Cc2cccc(C(=O)Nc3cccc(C(=O)OCC)c3)c2C1=O	nt	nt	-5.0%	?	nt	nt
Cc1ccc(CNC(=O)c2ccc3c(c2)NC(=O)C(CS(=O)(=O)Cc2ccc(F)cc2)N3)cc1 (stereo unspecified)	nt	nt	nt	-2.3%	nt	nt
CCOc1ccc(C(=O)N/N=C/c2cccc3cccnc23)cc1	-27.3%	3.5%	-4.2%	6.75µM*	-20.1%	-5.3%
CC(C)(C)C(=O)Nc1nnc2n1CCS2	nt	nt	nt	0.1%	nt	nt
COC(=O)c1sccc1NC(=O)c1ccccc1	-5.2%	-0.1%	8.3%	-2.3%	-3.1%	0.3%
CCc1c(O)nc(SCC(=O)Nc2nc3ccccc3s2)n(-c2ccc(C)cc2)c1=O	19.9%	17.3%	nt	21.3µM*	16.1%	nt
CCC(CC)C(=O)Nc1nc2c(s1)CC(C)CC2 (stereo unspecified)	nt	nt	nt	-21.2%	nt	nt
O=c1c2ccccc2nc(/C=C/c2ccc3c(c2)OCO3)n1CCCO	14.0%	1.7%	-15.8%	?	12.8%	-3.6%
COc1ccc(N2CCN(C(CNC(=O)C(=O)NCc3cccnc3)c3cccnc3)CC2)cc1 (stereo unspecified)	nt	nt	nt	-9.6%	nt	nt
O=C(NCc1ccc(F)cc1)c1cc(-c2ccco2)on1	2.3%	1.3%	20µM*	0.8%	13.9%	3.3%
CC1Oc2ccccc2N(CC(=O)NCc2ccccc2)C1=O (stereo unspecified)	?	?	nt	?	3.98µM*	-10.7%
Cc1cccc(CSc2ncc(Cl)c(C(=O)Nc3sc4c(c3C#N)CCCC4)n2)c1	nt	nt	3.6%	-9.0%	nt	nt
Cc1nnc(NC(=O)c2ccc(S(=O)(=O)N3CCCCC3)cc2)s1	nt	3.2%	nt	nt	nt	nt
CN(C)S(=O)(=O)c1cccc(NC(=O)COC(=O)CCSc2ccc(Cl)cc2)c1	-1.9%	0.9%	-4.2%	21.3µM*	1.9%	2.8%
Cc1cccc(OC(=O)CSc2nnc(-c3ccc4c(c3)OCO4)o2)c1C	nt	nt	nt	-2.2%	nt	nt
Nc1nc(SCc2ccc(F)cc2)ns1	10.9%	20.2%	12.2%	?	20.1%	-2.4%
Clc1ccc(C2Nc3cccc4cccc(c34)N2)cc1	21.9%	-7.6%	nt	19µM*	17.2%	nt
O=C(c1ccccc1)N1CCN(CC(O)COc2cccc3ccccc23)CC1 (stereo unspecified)	2.8%	0.0%	nt	0.7%	3.8%	nt
O=C(CCSc1ccccc1Cl)Nc1cccc([N+](=O)[O-])c1	16.4%	?	?	?	22.3%	-1.8%
CCCn1nnc(NC(=O)c2cccc(Cl)c2)n1	28.3%	5.9%	?	-16.8%	21.6%	-6.9%
O=C(COc1ccccc1F)Nc1ccc(-c2nc3ccccc3s2)cc1	0.891µM*	nt	nt	nt	0.631µM*	nt
Cc1cccc(CN2C(=O)c3ccccc3S(=O)(=O)c3ccc(C(=O)NCCC4=CCCCC4)cc32)c1	nt	nt	8.6%	2.3%	nt	nt
CCn1c(/C(C#N)=C/c2ccccc2Cl)nc2ccccc21	nt	nt	nt	5.36µM*	nt	nt
COC(=O)c1ccc(OC)c(Cn2c(=O)n(-c3cccc(Cl)c3)c(=O)c3c2c2cc(C)ccc2n3C)c1	nt	nt	-6.5%	-2.1%	nt	nt
Cc1ccc(NC(=O)CNC(=O)c2ccco2)cc1	?	16.8%	nt	?	3.98µM*	nt
CCN(CC)C(=O)Cn1ncc2c([nH]c3ccc(C)cc32)c1=O	nt	nt	nt	0.1%	nt	nt
